Compound activity: PubChem BioAssay, National Center for Advancing Translational Sciences (NCATS)
ALOX12 inh: inhibitors of human 12S-lipoxygenase ALOX12 | purified 12hLO, xylenol orange hydroperoxide absorbance | AID 1671190 | P18054 | 580,000 compounds, 1.1% hits | Potency, µM (doses to about 108 µM), without a hit: at the top dose activity change, negative = inhibition, hits mostly inhibitors; further: potency means the concentration at half of the fitted maximal effect
Target sequence (P18054 whole entry, looked up): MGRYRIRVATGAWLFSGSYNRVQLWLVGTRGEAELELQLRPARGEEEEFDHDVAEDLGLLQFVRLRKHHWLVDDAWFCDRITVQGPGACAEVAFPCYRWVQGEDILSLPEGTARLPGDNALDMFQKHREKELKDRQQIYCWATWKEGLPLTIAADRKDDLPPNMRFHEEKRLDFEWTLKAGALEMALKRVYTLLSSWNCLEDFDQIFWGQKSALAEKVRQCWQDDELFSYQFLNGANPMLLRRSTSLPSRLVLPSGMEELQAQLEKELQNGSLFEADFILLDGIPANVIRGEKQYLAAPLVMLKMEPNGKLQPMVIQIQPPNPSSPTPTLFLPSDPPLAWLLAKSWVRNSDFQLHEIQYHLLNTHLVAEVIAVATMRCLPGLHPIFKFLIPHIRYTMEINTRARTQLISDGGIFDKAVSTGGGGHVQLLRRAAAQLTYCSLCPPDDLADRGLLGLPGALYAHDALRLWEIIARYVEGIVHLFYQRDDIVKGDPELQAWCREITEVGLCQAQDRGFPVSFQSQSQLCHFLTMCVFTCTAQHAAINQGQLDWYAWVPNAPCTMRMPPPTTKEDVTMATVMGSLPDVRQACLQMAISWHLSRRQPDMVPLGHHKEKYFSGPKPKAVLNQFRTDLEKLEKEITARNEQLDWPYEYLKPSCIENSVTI
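Purified human 12hLO (150 nM final) in 25 mM Hepes, 0.01% Triton X-100, pH 7.0 was preincubated 15 min at room temperature with compound. Then 40 uM arachidonic acid was added, 30 min. Hydroperoxide was read by Fe-XO absorbance ratio 573/405 nm.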
HT1080-NT tox: kills 2HG-producing HT-1080-NT fibrosarcoma cells; HT-1080-NT fibrosarcoma viability, CellTiter-Glo ATP luminescence, 48 h; Potency, µM (top dose mostly 46.1 µM), inactives show top-dose activity, negative = less viability, usual class: cytotoxic; 360,000 compounds, 1.6% hits; AID 686970;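 further: NT is the 2HG producing partner of a matched IDH1 knockdown line; potency means the concentration at half of the fitted maximal effect; 0% = DMSO-treated cells and -100% = media-only wells without cells; nearly all actives have a fitted effect of over 55% in size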
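750 cells/well, RPMI + 5% FBS; 2 h settle, compound pin-transfer, 48 h at 37 degrees C. CellTiter-Glo 10 min RT, luminescence. Normalized to DMSO and media-only wells.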
DT40 TDP1 CPT: DT40-hTDP1 cell growth loss with CPT. Potency, µM (top dose mostly 46.2 µM), without a hit: at the highest dose activity change, negative = growth inhibition, hits mostly inhibitors. 420,000 compounds, 12% hits. chicken DT40 Tdp1-/-;hTDP1 cells + 20 nM CPT, ATP luminescence, 48 h; further: potency means the concentration at half of the fitted maximal effect; nearly all actives have a fitted effect of over 55% in size
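Chicken DT40 Tdp1-/- cells complemented with human TDP1, 400 cells/well, exposed to compounds plus 20 nM camptothecin for at least 48 h at 37 C; viability read as ATP content by CellTiter-Glo luminescence.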
IL1B secr inh: inflammasome signaling inhibition, IL-1 beta readout; THP-1 LPS/ATP IL-1B secretion, AlphaLISA, 16 h; hits give low values; activity change, % at 57.5 µM; 360,000 compounds, 4.7% hits; in the data active means activity change below about -50%; inconclusive means mostly about -30% to -49%
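Secreted IL-1B measured by AlphaLISA bead assay after 16 h compound exposure of THP-1 cells; compounds (final up to 57.5 uM) added 1 h before LPS (250 ng/mL) and ATP (1.25 mM) stimulation; lower signal means less secretion.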
HT1080 IDH1KD tx: kills HT-1080 cells with IDH1 knockdown; HT-1080 IDH1 knockdown viability, ATP luminescence, 48 h; Potency, µM (titrated, usually from 46.1 µM), for the others: at the highest dose activity, negative = toxicity, actives largely listed as cytotoxic; 360,000 compounds, 2% hits; AID 686971;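 further: potency means the concentration at half of the fitted maximal effect; 0% = DMSO wells and -100% = cell-free medium wells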
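Using the IDH1-knockdown HT-1080 line run in the same batch and compound series as the NT line, viability after 48 h at 37 °C was determined by CellTiter-Glo luminescence and expressed as % activity.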
DT40 TDP1 no CPT: qHTS for Inhibitors of human tyrosyl-DNA phosphodiesterase 1 (TDP1): qHTS in cells in absence of CPT; AID 686978, 2013; DT40 Tdp1-/- hTDP1 cells, no CPT, ATP luminescence, 48 h; 420,000 compounds, 15% hits; Potency, µM (titrated, usually from 46.2 µM), without a hit: at the top dose activity change, negative = growth inhibition, actives largely listed as inhibitors; further: potency means the concentration at half of the fitted maximal effect; nearly all actives have a fitted effect of over 55% in size
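Luminescent ATP content (CellTiter-Glo) served as the growth readout. Knockout chicken DT40 cells expressing human TDP1 were exposed to compounds without camptothecin for a minimum 48 hr at 37 °C.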
* marks the source's active call; other numbers are inactive results; i = inactive; ? = inconclusive; / = no result given; [ ] = dose if it differs, or a comment. The sample as a whole holds a higher share of hits than the screen did. Unless noted, the call rests on the fitted dose curve; in most records, active means well fitted curve in the direction sought with a large enough effect; inconclusive means small, poorly fitted or top-dose-only effect, or another doubt; inactive means no such curve, though single readings can be large; an effect the other way counts as inactive or inconclusive. Unless noted, on the % scale 0 is the no-effect control and ±100 the full control effect.

SMILES	ALOX12 inh	HT1080-NT tox	DT40 TDP1 CPT	IL1B secr inh	HT1080 IDH1KD tx	DT40 TDP1 no CPT
O=C1CC(C(=O)NC2CCCCC2)C(c2ccccc2)O1 (configuration not stated)	0%	16%	-27%	16	-4%	-2%
CCOc1ccc(C(=O)Nc2nnc(SCc3cc(=O)c4cc(C)ccc4[nH]3)s2)cc1	-10%	/	-26%	/	/	-29%
COCCn1c(=O)c2c(nc3n2CCCN3Cc2ccccc2)n(C)c1=O	0%	10%	14%	10	9%	3%
Cc1ccc(C(=O)c2ccccc2C(=O)O)c(O)c1	13%	3%	-20%	24	2%	0%
OCCN1CCN(CC#CCn2c3ccccc3c3ccccc32)CC1	?	21µM*	?	-4	?	?
Cn1c(/C=C/c2ccc(Cl)cc2)c([N+](=O)[O-])c(=O)n(C)c1=O	5%	?	?	-100*	?	21µM*
CCOc1ccccc1N(CC(=O)N1CCN(Cc2ccccc2)CC1)S(=O)(=O)c1ccccc1	5%	-14%	23µM*	-5	-6%	8.2µM*
O=C(NCC1CCCO1)c1cccc(C(=O)NCC2CCCO2)c1 (configuration not stated)	0%	4%	-1%	6	3%	?
O=C(NC1CCCC1)C(c1cccs1)N(CC1CCCO1)C(=O)Cc1cccs1 (configuration not stated)	?	0%	?	6	4%	21µM*
O=C(OCn1ncc(Br)c(Br)c1=O)c1ccccc1Cl	/	8.2µM*	1.2µM*	-100*	6.5µM*	1.5µM*
CCc1ccc(NCc2cc3cc4c(cc3n(CC(=O)Nc3ccc(OC)cc3)c2=O)OCO4)cc1	1%	/	?	/	/	4.6µM*
COc1ccc(N2C(=O)C(Cl)=C(Nc3ccc(OC)cc3OC)C2=O)cc1	27%	-7%	2%	-6	-9%	?
CC(=O)NCCC(=O)N1CCC2(CC1)CN(C(=O)Cc1ccccc1)CCO2	7%[6.33 µM]	/	/	/	/	/
CCC(=O)NC(c1ccc(N(C)C)cc1)c1c(O)ccc2ccccc12 (configuration not stated)	-3%	-4%	-26%	-1	-5%	?
COc1cc(/C=N/NC(=O)c2c(-c3c(Cl)cccc3Cl)noc2C)ccc1OCC(N)=O	7%	0%	-1%	87	-3%	-12%
CC1CCCCN1S(=O)(=O)c1ccc2nc(N3CCCCCC3)ccc2c1 (configuration not stated)	13µM*	/	/	/	/	/
Cc1ccc(CNC(=O)NCCNc2ncccn2)cc1	-6%	/	/	/	/	/
C(C#CCCCCCCCCC[n+]1ccccc1)#CCCCCCCCCC[n+]1ccccc1	/	8.2µM*	3.3µM*	-95*	7.3µM*	3.3µM*
CCN1CCCC1CNCC(O)COc1ccc(C(C)(C)C)cc1C (configuration not stated)	-20%	-28%	6.5µM*	?	?	5.8µM*
COc1ccccc1CNC(=O)CSc1nc2ccccc2c(=O)n1CCCN1CCOCC1	1%	-5%	5%	-2	5%	-11%
O=C(C=Cc1ccc2c(c1)OCO2)c1ccccc1	-4%	?	?	-72*	16µM*	16µM*
O=C1/C(=C/c2ccncc2)Oc2cc(OS(=O)(=O)c3ccccc3)ccc21	0%	?	?	181	?	12µM*
COc1ccc(C2C3=C(CCCC3=O)Nc3ccc4ncccc4c32)cc1OC (configuration not stated)	-4%	-21%	-1%	-13	-7%	12%
NC(=O)c1ccc(NC(=O)CCc2ncc(-c3ccc(F)cc3F)o2)cc1	-3%	/	/	/	/	/
Cc1cccc(Oc2nc3ccccn3c(=O)c2/C=C(\C#N)C(=O)NC2CCS(=O)(=O)C2)c1C (configuration not stated)	?	-10%	?	-99*	-17%	?
SMILES	ALOX12 inh	HT1080-NT tox	DT40 TDP1 CPT	IL1B secr inh	HT1080 IDH1KD tx	DT40 TDP1 no CPT
Cc1c(C(=O)N2CCCC2)oc2c1-c1nn(CC(=O)NCc3ccccc3Br)cc1CC2	0%	/	?	/	/	21µM*
O=C(NNC(=O)c1ccc2ccccc2c1O)NC1CCCCC1	i	2%	-16%	-26	0%	2%
OC(COc1cc(Cl)c(Cl)cc1Cl)CN1CCN(c2ncccn2)CC1 (configuration not stated)	?	7%	18µM*	-16	-1%	?
CC(C(=O)N1CCCC1)N1CCC2(CCC(=O)N(CCO)C2)CC1 (configuration not stated)	12%	/	/	/	/	/
COc1ccccc1-c1nnc2sc(COc3ccccc3)nn12	23%	-2%[9.24 µM]	-18%	-11	-15%	-27%
Cc1noc2ncnc(N3CCN(c4ccc(F)cc4)CC3)c12	4%	6%	?	7	-1%	18µM*
Cc1nn(-c2ccccc2)c(Cl)c1/C=C1\C(=O)N(C)C(=S)N1C	-9%	-1%	?	-23	10%	15µM*
c1cnc2ccc3ncccc3c2c1	?	15%	?	-24	-1%	-11%
CC(C)(C)c1ccc(OCC(O)CN2CCc3ccccc3C2)cc1 (configuration not stated)	?	?	8.2µM*	0	?	16µM*
CCN(CC)CCNC(=O)c1cc2c(s1)-c1ccccc1SC2	34%	?	23µM*	-9	?	16µM*
COc1ccc(-c2cc(C(C)=O)c(C)n2CCC(=O)Nc2ccc(C(F)(F)F)cc2)cc1	-17%	/	12µM*	/	/	13µM*
CC1=C(C(=O)OC(C)C)C(c2ccc(C(C)(C)C)cc2)N2C(=O)CCSC2=N1 (configuration not stated)	12%	/	/	/	/	/
COC(=O)Nc1cc(C)nc2ccccc12	41%	-6%	-16%	15	-2%	-21%
COc1ccc(N2CCN(C(=O)CCc3cc(OC)c(OC)c(OC)c3)CC2)cc1	-3%	0%	-23%	13	16%	?
O=C(NCc1ccc(F)cc1)C1CCCCC1	-13%	/	/	/	/	/
CCOc1cccc(CNC(=O)c2nnn3c2COC(c2ccc(C)cc2)C3)c1 (configuration not stated)	33%	/	/	/	/	/
CCOC(=O)c1c(CN2CCC(C)CC2)n(C)c2cc(Br)c(OC)cc12	-16%	18%	?	-13	0%	16µM*
